Assays:
[1] = molecular target: Protein kinase C alpha type (Homo sapiens) (UniProt P17252); conditions: at 1 µM
[2] = molecular target: Protein kinase C alpha type (Homo sapiens) (UniProt P17252); conditions: at 10 µM
[3] = molecular target: Protein kinase C beta type (Homo sapiens) (UniProt P05771); conditions: at 1 µM
[4] = molecular target: Protein kinase C beta type (Homo sapiens) (UniProt P05771); conditions: at 10 µM
[5] = molecular target: Protein kinase C beta type (Homo sapiens) (UniProt P05771); conditions: at 1 µM; remark: listed apart in the source
[6] = molecular target: Protein kinase C beta type (Homo sapiens) (UniProt P05771); conditions: at 10 µM; remark: listed apart in the source
[7] = molecular target: Protein kinase C gamma type (Homo sapiens) (UniProt P05129); conditions: at 1 µM
[8] = molecular target: Protein kinase C gamma type (Homo sapiens) (UniProt P05129); conditions: at 10 µM
[9] = molecular target: Protein kinase C delta type (Homo sapiens) (UniProt Q05655); conditions: at 1 µM
Chain of Protein kinase C delta type (Homo sapiens) (Q05655 whole entry, looked up): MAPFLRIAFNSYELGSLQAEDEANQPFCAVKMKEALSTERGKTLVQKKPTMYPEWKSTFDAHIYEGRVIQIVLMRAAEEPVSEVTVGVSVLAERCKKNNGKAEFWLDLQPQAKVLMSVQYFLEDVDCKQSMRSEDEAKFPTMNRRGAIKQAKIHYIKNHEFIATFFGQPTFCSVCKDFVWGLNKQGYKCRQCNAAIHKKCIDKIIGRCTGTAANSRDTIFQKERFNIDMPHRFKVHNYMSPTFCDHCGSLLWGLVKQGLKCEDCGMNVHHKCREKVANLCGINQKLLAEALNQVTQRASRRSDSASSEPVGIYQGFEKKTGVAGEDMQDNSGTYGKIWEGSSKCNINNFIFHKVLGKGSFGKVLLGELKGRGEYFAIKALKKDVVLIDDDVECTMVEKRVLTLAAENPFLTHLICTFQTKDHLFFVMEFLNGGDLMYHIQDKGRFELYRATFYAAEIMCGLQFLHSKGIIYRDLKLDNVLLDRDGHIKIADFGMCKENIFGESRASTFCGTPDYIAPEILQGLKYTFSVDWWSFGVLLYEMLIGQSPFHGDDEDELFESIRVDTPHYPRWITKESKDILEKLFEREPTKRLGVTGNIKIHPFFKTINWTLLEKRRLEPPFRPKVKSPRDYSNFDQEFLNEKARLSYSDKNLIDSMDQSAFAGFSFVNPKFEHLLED

[10] = molecular target: Protein kinase C delta type (Homo sapiens) (UniProt Q05655); conditions: at 10 µM

Chain of Protein kinase C beta type (Homo sapiens) (P05771 2-671 limits assumed): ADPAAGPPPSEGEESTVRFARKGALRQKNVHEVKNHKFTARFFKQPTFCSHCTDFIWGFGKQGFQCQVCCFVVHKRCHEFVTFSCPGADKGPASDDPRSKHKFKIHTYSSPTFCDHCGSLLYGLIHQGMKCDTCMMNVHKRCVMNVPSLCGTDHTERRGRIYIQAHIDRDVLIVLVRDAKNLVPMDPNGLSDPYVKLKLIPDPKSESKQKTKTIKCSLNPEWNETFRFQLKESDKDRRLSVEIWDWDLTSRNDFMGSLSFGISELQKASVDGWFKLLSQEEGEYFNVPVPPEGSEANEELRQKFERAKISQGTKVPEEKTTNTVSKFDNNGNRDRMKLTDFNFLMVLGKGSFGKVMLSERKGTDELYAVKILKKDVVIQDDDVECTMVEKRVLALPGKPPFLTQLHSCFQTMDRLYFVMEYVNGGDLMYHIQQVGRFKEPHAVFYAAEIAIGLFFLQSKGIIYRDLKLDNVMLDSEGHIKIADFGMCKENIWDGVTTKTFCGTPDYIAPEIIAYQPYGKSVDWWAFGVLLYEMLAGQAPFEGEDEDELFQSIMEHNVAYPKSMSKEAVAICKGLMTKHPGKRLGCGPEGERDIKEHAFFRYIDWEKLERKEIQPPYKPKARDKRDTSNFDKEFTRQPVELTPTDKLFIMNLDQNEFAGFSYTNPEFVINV

Structure (SMILES)	residual activity [1] [%]	residual activity [2] [%]	residual activity [3] [%]	residual activity [4] [%]	residual activity [5] [%]	residual activity [6] [%]	residual activity [7] [%]	residual activity [8] [%]	residual activity [9] [%]	residual activity [10] [%]
O=C(O)c1ccc2c3c1cccc3c(=O)n1c3ccccc3nc21	99	98	125	113	115	100	94	74	100	107
CO[C@H]1[C@@H](OC)C[C@H](C)[C@@H](OC)C2=CC(=O)C=C(NC(=O)/C(C)=C/C=C/[C@H](OC)[C@@H](OC(N)=O)/C(C)=C/[C@@H]1C)C2=O	110	107	106	121	92	97	111	99	107	107
CC(=O)O/N=C1\C(=C2\C(=O)Nc3cc(Br)ccc32)Nc2ccccc21	105	101	122	122	105	94	97	109	98	108
O=C1NC(=O)/C(=C/c2ccc3c(c2)OC(F)(F)O3)S1	106	102	134	126	98	102	103	101	107	103
Nc1n[nH]c2nnc(-c3c(-c4ccccc4)nn4ccccc34)cc12	97	91	99	96	102	93	98	98	22	4
CO[C@@H]1[C@H](N(C)C(=O)c2ccccc2)C[C@H]2O[C@]1(C)n1c3ccccc3c3c4c(c5c6ccccc6n2c5c31)C(=O)NC4	36	14	66	14	61	45	15	6	21	9
CN(C)c1ccc(/C=C2\C(=O)Nc3ccccc32)cc1	103	101	114	112	94	98	113	102	88	101
COc1cc2ncnc(N3CCN(C(=O)Nc4ccc(Oc5ccccc5)cc4)CC3)c2cc1OC	99	103	106	97	101	102	103	107	101	110
CO[C@H]1C[C@@H]2CC[C@@H](C)[C@@](O)(O2)C(=O)C(=O)N2CCCC[C@H]2C(=O)O[C@H]([C@H](C)C[C@@H]2CC[C@@H](O)[C@H](OC)C2)CC(=O)[C@H](C)/C=C(\C)[C@@H](O)[C@@H](OC)C(=O)[C@H](C)C[C@H](C)/C=C/C=C/C=C/1C	99	99	107	106	105	103	105	98	98	99
O=C1NC(=O)c2cc(Nc3ccc(F)cc3)c(Nc3ccc(F)cc3)cc21	104	101	107	86	93	103	111	98	97	105
c1ccc2c(-c3ccncc3)c[nH]c2c1	98	80	105	64	98	65	106	86	63	23
Ic1cccc(CSc2nnc(-c3ccncc3)o2)c1	96	95	107	102	95	92	97	104	100	101
CNc1cc2c(Nc3cccc(Br)c3)ncnc2cn1	106	95	118	105	104	103	109	94	104	105
CCC(=O)Nc1ccc2ncnc(Nc3cccc(Br)c3)c2c1	100	91	117	99	108	104	109	100	101	113
O=C(Nc1cccc(Nc2nccc(Nc3cccc(C(F)(F)F)c3)n2)c1)C1CC1	95	66	110	107	99	102	98	90	100	106
CCOc1cc2ncnc(Nc3cccc(Br)c3)c2cc1OCC	107	97	87	97	100	103	108	112	106	104
C[C@@H](N)[C@H]1CC[C@H](C(=O)Nc2ccncc2)CC1	94	84	101	87	81	34	97	96	48	12
COc1cc2ncnc(Nc3ccc(O)c(Br)c3)c2cc1OC	107	109	97	83	94	97	102	100	100	81
O=C1NC(=O)/C(=C\c2ccc3nccnc3c2)S1	108	88	124	121	101	100	109	83	99	81
CC(C)n1cnc2/c(=N/c3cccc(Cl)c3)nc(NCCO)[nH]c21	101	63	104	89	101	100	99	70	96	82
O=C(Nc1cccc(Nc2cc(Nc3cccc(C(F)(F)F)c3)ncn2)c1)C1CC1	102	101	105	104	98	97	112	106	93	94

Structure (SMILES)	residual activity [1] [%]	residual activity [2] [%]	residual activity [3] [%]	residual activity [4] [%]	residual activity [5] [%]	residual activity [6] [%]	residual activity [7] [%]	residual activity [8] [%]	residual activity [9] [%]	residual activity [10] [%]
COc1ccc(CNc2nc(N(CCO)CCO)nc3c2ncn3C(C)C)cc1	34	13	87	86	87	79	97	86	60	27
Cc1ccc(NC2=CC(=O)c3sc(C)nc3C2=O)cc1	106	105	98	88	112	101	102	108	103	102
CC[n+]1c(/C=C/N(C)c2ccccc2)n(-c2ccccc2)c2ccc(-c3nc4ccccc4s3)cc21	112	103	103	97	96	92	115	110	100	102
Nc1nc(Nc2ccc(S(N)(=O)=O)cc2)nn1C(=S)Nc1c(F)cccc1F	51	18	84	38	88	78	71	66	10	9
Oc1c2ccccc2c2c3c(cccc13)N=N2	98	73	102	104	108	102	73	30	99	71
Cn1nc2c3c(cccc31)C(=O)c1ccccc1-2	101	97	107	104	109	103	90	101	104	108
O=c1c2ccccc2[nH]c(=S)n1CCN1CCC(=C(c2ccc(F)cc2)c2ccc(F)cc2)CC1	108	105	109	109	101	104	116	117	101	97
N#C/C(=C(\N)Sc1ccc(N)cc1)c1ccccc1C(F)(F)F	107	96	114	104	114	99	98	104	99	104
Cc1cc2ncc(-c3ccccc3)nc2cc1C	106	109	125	131	100	107	106	105	103	85
O=C1Nc2cc(Br)ccc2/C1=C1/Nc2ccccc2/C1=N\O	98	104	100	101	102	95	101	107	112	118
Nc1ccc2ncnc(NCCc3ccc(Oc4ccccc4)cc3)c2c1	103	103	137	113	118	104	87	111	106	111
CC(=O)c1ccc(N2CCOCC2)cc1O	101	102	107	101	100	93	109	108	101	103
O=c1cc(-c2cccc3c2Sc2ccccc2S3)oc(N2CCOCC2)c1	95	86	102	100	104	101	99	95	100	104
CCN(CC)CCCCN1c2ccccc2Oc2ccc(Cl)cc21	112	107	105	98	103	95	117	108	107	111
Oc1ccc(Nc2nc(-c3ccc(Cl)cc3)cs2)cc1	110	101		112	121	101	102	105	105	110
COc1ccc(S(=O)(=O)N(CCO)c2ccccc2CN(C)C/C=C/c2ccc(Cl)cc2)cc1	107	94	106	102	115	96	99	104	108	106
c1ccc(-c2n[nH]c3c2oc2ccccc23)cc1					96	98				
COc1cc2ncc(-c3ccccc3)nc2cc1OC			131	124	97	96				
O=[N+]([O-])c1ccc(-c2nc(-c3ccc(F)cc3)c(-c3ccncc3)[nH]2)cc1	110	99	107	97	107	96		114	104	103
COc1cccc(-c2cc(=O)c3ccccc3o2)c1N	113	104	106	105	121	108	107	119	113	113

From ChEMBL document CHEMBL2218924, “A broad activity screen in support of a chemogenomic map for kinase signalling research and drug discovery” (Biochem J, 2013)
